# Laboratory results published in the supplement of paper PMC3334620.
# Over roughly 33,000 sequences, “E-score (-0.5 to 0.5)” has its median near -0.054; the highest 2% begin near 0.39. Shown is part of a subset that was picked to be rich in the highest values.
# Molecular target: Ylr278c (UniProt Q05854)
# Test: PBM E-score (8-mer binding enrichment) (E-score (-0.5 to 0.5)); higher = stronger / more preferred TF binding
# Settings: protein concentration: 200 nM; construct: GST-DNA-binding domain
# Experimental: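 Universal 'all 10-mer' protein binding microarrays (Agilent AMADID 015681) probed with GST-tagged S. cerevisiae TFs (full-length or DBD) made by in vitro transcription/translation (PURExpress), about 100-200 nM. Bound TF was detected with fluorescent anti-GST. Each ungapped 8-mer (which stands for itself and its reverse complement) is scored by the PBM enrichment score (E-score), a modified Wilcoxon-Mann-Whitney statistic from -0.5 to +0.5, computed with the Universal PBM Analysis Suite. Scale: above 0.35 generally sequence-specific binding.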
# Sequence of UniProt Q05854 (Q05854 whole entry): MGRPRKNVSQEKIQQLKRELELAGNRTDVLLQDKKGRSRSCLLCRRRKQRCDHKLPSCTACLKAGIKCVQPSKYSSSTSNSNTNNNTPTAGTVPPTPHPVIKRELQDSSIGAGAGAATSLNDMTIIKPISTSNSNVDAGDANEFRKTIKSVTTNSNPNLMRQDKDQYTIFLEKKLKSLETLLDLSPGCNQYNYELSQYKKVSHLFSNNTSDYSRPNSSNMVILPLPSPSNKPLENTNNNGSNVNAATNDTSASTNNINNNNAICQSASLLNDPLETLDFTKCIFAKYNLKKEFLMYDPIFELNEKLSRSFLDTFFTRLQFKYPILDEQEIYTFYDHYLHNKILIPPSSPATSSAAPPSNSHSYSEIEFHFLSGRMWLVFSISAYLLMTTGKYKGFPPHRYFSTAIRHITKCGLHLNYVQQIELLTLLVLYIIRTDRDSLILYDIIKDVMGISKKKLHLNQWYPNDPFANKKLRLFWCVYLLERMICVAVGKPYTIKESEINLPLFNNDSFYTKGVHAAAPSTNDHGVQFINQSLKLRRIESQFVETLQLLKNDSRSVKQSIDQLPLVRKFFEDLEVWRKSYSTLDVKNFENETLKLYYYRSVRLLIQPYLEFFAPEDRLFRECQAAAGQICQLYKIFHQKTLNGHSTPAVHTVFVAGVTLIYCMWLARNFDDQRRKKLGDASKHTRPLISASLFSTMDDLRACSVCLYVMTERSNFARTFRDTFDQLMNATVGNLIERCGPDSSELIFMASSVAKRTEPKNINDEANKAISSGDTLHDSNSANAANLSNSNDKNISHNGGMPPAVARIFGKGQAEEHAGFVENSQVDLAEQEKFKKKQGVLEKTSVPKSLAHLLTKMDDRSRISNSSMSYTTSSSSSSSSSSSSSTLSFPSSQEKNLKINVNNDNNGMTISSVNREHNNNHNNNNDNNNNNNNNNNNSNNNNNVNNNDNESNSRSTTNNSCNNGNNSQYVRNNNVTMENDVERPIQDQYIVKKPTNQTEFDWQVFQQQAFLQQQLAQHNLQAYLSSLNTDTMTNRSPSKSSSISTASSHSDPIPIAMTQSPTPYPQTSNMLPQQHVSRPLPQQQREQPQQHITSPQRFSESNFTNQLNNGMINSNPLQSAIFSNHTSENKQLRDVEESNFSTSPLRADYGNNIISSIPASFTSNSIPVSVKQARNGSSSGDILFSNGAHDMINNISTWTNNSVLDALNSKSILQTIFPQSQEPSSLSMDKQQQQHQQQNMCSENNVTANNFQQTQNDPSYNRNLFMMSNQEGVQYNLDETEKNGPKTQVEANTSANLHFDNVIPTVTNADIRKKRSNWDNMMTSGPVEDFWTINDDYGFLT
row,Sequence,PBM E-score
1,GGATCGCA,-0.0558
2,TCAGGAGA,-0.0923
3,AATGCCGC,0.352
4,ATCTTGAC,-0.292
5,GAGGATAC,-0.125
6,CGTCGTTC,0.137
7,CTTCATGC,-0.0885
8,CGTCCACC,-0.00012
9,CTCAGTCA,-0.282
10,GTCCGAAA,0.426
11,TATGTAAA,0.0517
12,ACTCCAGA,-0.112
13,TATCGGAA,0.413
14,AAGCGTTG,-0.256
15,AAATCCGT,0.362
16,GGTATCGA,-0.0372
17,TAGATAAA,-0.0204
18,CCATCGCC,0.075
19,CTCGATGA,-0.12
20,TCCTCCGA,0.43
21,TTACGGAA,0.283
22,AGTTGCGC,0.233
23,CGCCGATA,0.37
24,GAGGTGAA,-0.0886
25,CAGGCGGA,0.327

row,Sequence,PBM E-score
1,GTCCGGAC,0.455
2,CACGGAAA,0.328
3,TCGCCAGA,-0.26
4,CTTCCGCC,0.343
5,CAGCGGAG,0.408
6,CCGGAAAA,0.453
7,CAACGGCG,0.207
8,ACCGGCGG,0.402
9,GTGGCAAC,-0.0372
10,CGTCCGTA,0.189
11,TAGAGGAA,-0.211
12,ATGACGAG,-0.153
13,ACCGGAAG,0.388
14,ATTGTCCG,0.452
15,CCAGATGG,-0.0985
16,GTGCTCCA,-0.118
17,CGGATGTA,0.307
18,AACGGAGC,0.309
19,CCCATGGC,-0.0499
20,AAGTTCAT,0.154
21,CCGGGGGA,0.378
22,CACGTCAC,-0.147
23,AGGAACTA,-0.0554
24,CGGCCGAC,0.309
25,ACCGGAGT,0.481

row,Sequence,PBM E-score
1,ATTGCATC,-0.105
2,CGGGGATC,0.408
3,CTTCGCAC,-0.164
4,AGGTTCAG,0.0375
5,ATATCGGC,0.319
6,CAACTCTC,-0.0583
7,TGTCCTAA,-0.233
8,ACTCCCGG,0.396
9,CGTCCGAG,0.296
10,CATCGCAA,-0.28
11,TACCCGCA,0.157
12,CGGGCTGC,0.118
13,CAATCCGG,0.393
14,GTCCGTAA,0.331
15,AATTTGGC,-0.131
16,TCTCCAAA,-0.126
17,TAATGGGA,-0.256
18,CCGGAAAG,0.319
19,ATCAGAGC,-0.0306
20,ATCGCTTG,-0.321
21,AGGAGTTA,0.232
22,CTTAAGAA,-0.14
23,GCACTAGA,-0.16
24,CCCCTAAC,-0.141
25,CGGACGGA,0.397

row,Sequence,PBM E-score
1,GATCCAGC,0.0556
2,ACTCCGGC,0.476
3,ACACCAAC,-0.126
4,CCGGTCCG,0.45
5,CCCTCCGG,0.388
6,CCTCGACG,-0.00055
7,AGTGCGTA,-0.0325
8,ATGCTGTA,-0.185
9,CGTGCCAA,-0.0693
10,GACTGCGA,0.0431
11,CCGCCGCA,0.266
12,TCCGCTAA,0.267
13,CGACGGAC,0.337
14,CCTGACTA,-0.0923
15,GTCTAAAC,0.0271
16,AATGGAAT,0.0961
17,GACTCCGC,0.426
18,TCCCGGCA,0.333
19,GGGAATTA,0.143
20,AGCCGGAC,0.407
21,CCATAAGC,-0.105
22,CCAGCTCC,0.22
23,ACTGTCAG,-0.147
24,TACCCGTA,-0.0475
25,CCGCCGTC,0.218

row,Sequence,PBM E-score
1,CGAAAGTA,0.00237
2,CCCGGGAG,0.294
3,ATATGCAA,-0.0841
4,GCGGTGTA,0.132
5,ATCGCCAC,-0.0201
6,GATCCGGA,0.439
7,ACCCGGTC,0.202
8,ACCGGTAT,0.277
9,AGCTCCGC,0.436
10,CGTCCAGC,-0.233
11,ATAGTGAT,-0.203
12,GGCCGCAC,0.23
13,TACGCGGA,0.309
14,ACCTCCTC,-0.0564
15,CATCCCGG,0.342
16,GTGAGATA,0.052
17,AAATTCCA,0.115
18,ACCTCCAC,0.0767
19,GGATGCCA,-0.277
20,CCCGGAGG,0.439
21,CATTGAGA,-0.119
22,ACCGGAAA,0.369
23,GCAGACGA,-0.119
24,CAGGGGAC,-0.151
25,CCCACCGG,0.41

row,Sequence,PBM E-score
1,AGGACATC,0.0899
2,AGCGACTC,-0.142
3,ACGCTCTG,-0.251
4,ATTCCCGA,0.338
5,GGGACAAC,-0.104
6,AATGTCCG,0.458
7,AATCCGCG,0.323
8,CATCACGC,0.0744
9,CCCGCCGG,0.384
10,AGTCCAAA,-0.107
11,CTACGGCC,0.123
12,AGAAGAGG,-0.194
13,AGAAGACC,0.0375
14,ATGTCCCG,0.319
15,CTCAAAGA,-0.2
16,CAATCCGA,0.251
17,CCCGGTAG,0.252
18,GGGAGACC,-0.0886
19,CGGACTTA,0.452
20,CTCCGCGC,0.429
21,ATCCGTCA,0.159
22,TGGAGCAA,-0.111
23,CTCCGAAA,0.477
24,ACGACGGA,0.301
25,ACCGGCGA,0.379

row,Sequence,PBM E-score
1,GGCCGGAC,0.419
2,GGGAGTAC,0.0396
3,AAATGTGA,-0.146
4,CACGGAGC,0.403
5,ACGACCCC,0.0131
6,CTCCGTAC,0.358
7,CGCCGAAG,0.365
8,GTAAGAAA,-0.0755
9,ACTCCGCG,0.462
10,GCCGGCAC,0.304
11,CTTTACAC,0.022
12,ATTCCAGA,0.0166
13,GATTCGAA,0.102
14,ATCTCCGA,0.478
15,CCGGATCC,0.42
16,GGTTGGCA,-0.173
17,GCTTCGGA,0.367
18,ATTTCGGA,0.45
19,AATATCCA,0.0239
20,CCGACGCG,0.394
21,GGTCCAAC,0.00905
22,GACCTCAA,-0.226
23,CTAGGCAA,-0.0858
24,AACTTCTG,-0.197
25,TTCCGGAA,0.467

row,Sequence,PBM E-score
1,CGCCGGGA,0.412
2,GCTGGAGA,-0.271
3,GTTTCCGA,0.369
4,CAGCCGGA,0.434
5,ACGGACAC,0.194
6,TCATCGAA,-0.174
7,ATCCGAAG,0.301
8,ACAGGAGC,-0.0789
9,CGCCAAAC,0.0632
10,ACCGCTAG,-0.19
11,CACCGGAA,0.427
12,CTTGACAC,-0.193
13,CCGGGACC,0.408
14,ACGCGGAC,0.342
15,ACTTCCGC,0.342
16,ATGTCTAC,-0.1
17,AGGAACTC,0.0174
18,GTTTCGAA,-0.0713
19,CTCGTTCC,0.165
20,GACCGGCA,0.258
21,CGGAATAG,0.391
22,CAAAAAGG,-0.203
23,AACTCCAT,0.214
24,GCGTCGAA,-0.0135
25,CTCTCCAA,0.0897

row,Sequence,PBM E-score
1,CTCCGTCA,0.421
2,ATCCGGCC,0.399
3,CATCCGCC,0.309
4,TCTCGGCA,0.266
5,CCTCCTGA,-0.172
6,ACATTGGT,-0.1
7,AATGCGGT,0.116
8,AGAGTTAC,-0.362
9,ATTGTAGG,-0.0526
10,CCGTCCCG,0.348
11,CGGAGGCA,0.34
12,GACCCAGC,-0.272
13,CCTAAGAA,-0.261
14,CTGTCGAA,-0.289
15,GCGGAATA,0.396
16,AGGAGTAG,-0.00627
17,CAACTGCA,-0.174
18,CGCTAGGC,-0.0311
19,CCGGGAGG,0.261
20,CTGAACCC,-0.0929
21,TGCCGGAA,0.435
22,ACGGAATA,0.357
23,CCCTCCGA,0.405
24,GCGTCCGA,0.292
25,GTTTCGCA,-0.0936

row,Sequence,PBM E-score
1,ATTGAACC,-0.0437
2,CCTAAACG,-0.0312
3,AGCCGGGA,0.272
4,CCTCTCAA,0.0673
5,CACGGACC,0.282
6,AGGACTTA,-0.0757
7,ATTCCAAG,-0.077
8,CCTCCCGA,0.0701
9,GTCCCGGA,0.439
10,CGTCTCTC,-0.00934
11,ACGATCGG,0.334
12,GCGGGATA,0.266
13,GTACAACA,0.014
14,AATCCCCG,0.398
15,ACAGGAGT,-0.0336
16,CACAGATC,-0.0312
17,AATATTGT,0.0529
18,CGGAGGTA,0.426
19,GAATCCGC,0.259
20,AAAGCCTT,-0.162
21,GCGGAAAA,0.379
22,ACATTGAG,-0.114
23,AGCAATCG,-0.0973
24,CGAGGTCC,0.333
25,ATGCCCCA,-0.0328

row,Sequence,PBM E-score
1,GTACTTTA,-0.191
2,ACTCAACT,0.0546
3,GCCCGATA,0.0679
4,ATCGGATC,0.33
5,CCCCGGTA,0.329
6,AACCCCGG,0.458
7,ACCCCGAT,0.426
8,CTTGGCGA,-0.203
9,TCGGACAA,0.434
10,AATATGAA,0.0372
11,CAACTGGG,-0.0669
12,AAATTCCC,0.254
13,ACGTCTTA,-0.241
14,CGAAAGCG,-0.00844
15,CCCGAAAA,0.294
16,ACGAAAGA,-0.0168
17,AGATTGGG,0.0161
18,AGGAGAAG,-0.151
19,ATGTCCGC,0.403
20,AATCGGAC,0.397
21,GGTCGGAA,0.338
22,CCGCCGGA,0.462
23,CATCCGTA,0.183
24,GCGCGGAA,0.387
25,ACGTCCGA,0.346

row,Sequence,PBM E-score
1,CCCTTAGA,-0.393
2,GGGAGCAC,0.0245
3,GCGCGCAA,0.219
4,CGCCCGGA,0.435
5,CATCCCCA,-0.109
6,ATCTGACG,-0.134
7,ACACCTGG,-0.243
8,CGGAACTC,0.409
9,CTCAGGAC,-0.159
10,AGGCCGGC,0.342
11,AATCGGAG,0.466
12,GCTCGGAC,0.382
13,ATTCCGGA,0.46
14,GCCTCCGC,0.361
15,CCGCCGTA,0.354
16,TCCGGAGA,0.483
17,AATACCGG,0.416
18,CCATCGGA,0.415
19,CAGCTCCC,-0.153
20,ATCGGAAA,0.416
21,CGTCCATC,0.145
22,CACCGGCC,0.273
23,ACGCTCCG,0.399
24,ATCCCGTG,0.212
25,CAATGGGC,-0.106

row,Sequence,PBM E-score
1,GCCTATAA,-0.116
2,AAGGGCTG,-0.213
3,AAACAGCA,0.0669
4,GTGTCGGA,0.417
5,GTCGGAGA,0.444
6,GGATCGAA,0.0293
7,ACTAGAAT,-0.0455
8,AGCAGGAT,-0.079
9,AAAGTCCA,-0.0593
10,ATCGGAGG,0.426
11,CGGATCGA,0.19
12,GATGGCCA,-0.102
13,TCCCTCAA,-0.106
14,AAAAGCCT,-0.224
15,TCGGATAA,0.403
16,ACGCTACT,0.0556
17,TACAGTGA,-0.253
18,CCACTGAG,-0.208
19,CGGGAGGA,0.25
20,ACCAAGAG,-0.29
21,TCGGCGAA,0.372
22,ATTTTCCG,0.421
23,CCCCTCAG,-0.124
24,GCGGCGCC,0.289
25,CAAACTCA,-0.0703

row,Sequence,PBM E-score
1,AAGGGTCC,0.216
2,GGGCGTTA,-0.101
3,GACTTTCC,0.137
4,CGCTCTAG,-0.113
5,ATCGGAAT,0.443
6,CTAGCAGA,-0.195
7,ACGGACGA,0.177
8,CGCGGAAC,0.368
9,AATGCTTC,0.0555
10,ATCCGCGA,0.253
11,ATCACTGC,-0.0314
12,ATGTCCGG,0.468
13,AGTAAGTG,-0.128
14,CGTCGGAG,0.441
15,AGCTCCCG,0.0891
16,CAACCCCG,0.397
17,ATAGTCCC,-0.153
18,CATGGCCG,0.224
19,AATATCTC,0.0682
